From PubChem BioAssay come the findings set out here.

The source made the active and inactive calls.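 Rule for the calls, unless noted: active = inhibition at or above 50% at 10 µM; inactive = inhibition below 50%.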 Where a SMILES comes first, the peptide text is derived from it.

Test [1] can be described thus: inhibitors of TNFa-induced NFkB p65 translocation, primary screen, imaging, HUVEC, MLSMR starter and 10KST1 sets (AID 438;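 active = inhibition above 20% together with a positive visual image hit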;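 note: compound added about 3h40 before a 20 min TNFalpha stimulation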;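 for inhibition: signal is the nuclear over cytoplasmic p65 intensity ratio per well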). As to conditions: HUVEC TNFa-induced p65 nuclear translocation; cell count: measured here: nuclei count (cytotoxicity indicator), at 2.08 µM; inhibition: at 2 µM, stronger effect = higher value, 0% TNFa-plus-vehicle, 100% no-TNFa wells.
Test [2] can be described thus: inhibitors of mutant huntingtin aggregation, primary screen, imaging, exon1htt(103Q)mCFP cells, high-content imaging (AID 483;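 active = visual image review flags a hit and inhibition of aggregation exceeds 20%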;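 note: compound exposure lasted 3 days before fixation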;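 for nuclei count: percent of the per-plate median nuclei count of sample wells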). As to conditions: exon1htt(103Q)mCFP cell line, aggregate imaging, at 2 µM; inhibition of aggregation: stronger effect = higher value; nuclei count: measured here: cell count, toxicity.
Test [3] can be described thus: inhibitors of E-selectin induction by TNFa, primary screen, imaging, HUVEC, immunofluorescence, MLSMR starter and 10KST1 sets (AID 487;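 active = visually confirmed hit in the image check and inhibition above 20%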;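 for inhibition: signal is fraction of cell area covered by stained E-selectin grains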;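 for nuclei count: 100% = median nuclei count of all wells on the same plate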). The following applies: HUVEC TNFalpha-induced E-selectin immunofluorescence imaging, at 2 µM; inhibition: stronger effect = higher value; nuclei count: measured here: cell number, toxicity.
Test [4] concerns the target Voltage-gated potassium channel subunit beta-2 (Rattus norvegicus) (UniProt P62483). Description: KvBeta enzyme negative modulators, primary screen, biochemical, NADPH fluorescence (AID 622;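 active = fluorescence slope higher than the sample average by over 3 SD, cut at about -0.22 in these data, passing the limit was not always enough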;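 note: slope of raw intensity against log time taken from 70 to 1610 s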). As to conditions: recombinant KvBeta, 4-cyanobenzaldehyde reduction, at 10 µM, stronger effect = higher value.
Test [5] has the same target. Description: KvBeta positive modulators, primary screen, biochemical, NADPH fluorescence (AID 623;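 active = NADPH fluorescence slope more negative than the mean of all samples by about 3 SD, 99.7% confidence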;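 note: fluorescence intensity change per second fitted from 20 to 320 s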). The following applies: Recombinant KvBeta, NADPH fluorescence decrease slope, 10 min; at 10 µM; stronger effect = lower value.
The target in test [6] is Alpha-2C adrenergic receptor (Homo sapiens) (UniProt P18825). The test can be described thus: modulators of alpha2C/GIRK thallium flux, primary screen, cell-based, HEK293 alpha2C/GIRK1/2 (AID 624;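 active = fluorescence slope after compound addition differing from the mean of all screened samples at 99.7% confidence, in either direction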;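 note: slope of fluorescence ratio to pre-addition baseline per second over 15 to 24 s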). As to conditions: thallium flux BTC fluorescence, at 10 µM, actives lie on both sides.
Alpha-2C adrenergic receptor (Homo sapiens), sequence (P18825 whole entry, looked up): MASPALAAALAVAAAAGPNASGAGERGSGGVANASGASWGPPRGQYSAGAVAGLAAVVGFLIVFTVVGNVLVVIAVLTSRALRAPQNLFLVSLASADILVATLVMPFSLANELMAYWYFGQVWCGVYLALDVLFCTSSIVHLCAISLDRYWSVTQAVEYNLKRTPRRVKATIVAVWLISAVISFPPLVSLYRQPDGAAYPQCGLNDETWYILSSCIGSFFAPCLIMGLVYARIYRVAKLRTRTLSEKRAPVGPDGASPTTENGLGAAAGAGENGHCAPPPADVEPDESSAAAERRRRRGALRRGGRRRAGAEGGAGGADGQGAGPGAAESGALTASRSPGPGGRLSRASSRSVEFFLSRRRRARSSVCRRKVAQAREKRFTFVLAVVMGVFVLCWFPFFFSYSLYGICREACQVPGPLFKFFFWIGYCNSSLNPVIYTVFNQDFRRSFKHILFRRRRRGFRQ
Test [7] can be described thus: inhibitors of Sendai virus-induced IRF3 signaling, primary screen, TLR/RLR signaling modifier project, cell-based, Sendai virus stimulus, luciferase, 10K MLSCN set (AID 602276).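 Note: firefly luciferase from ISG56 promoter only with Renilla not read in this screen; 0% = Sendai virus plus DMSO and 100% = medium plus DMSO without virus.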 The following applies: HEK293 RL24 IRF3 luciferase reporter, at 10 µM, stronger effect = higher value.
Test [8] is described as follows: inhibitors of poly I:C-induced TLR3 signaling, primary screen, cell-based, poly I:C stimulus, luciferase, 10K MLSCN set (AID 602277;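 active = inhibition of the reporter signal at or above 50%; inactive = inhibition below 50%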). As to conditions: HEK293-TLR3 RL24 IRF3 luciferase reporter, at 10 µM, stronger effect = higher value. For orientation: A reporter such as luciferase makes a cellular process visible.

In general, inhibition refers to the drop in the measured response relative to a control, in per cent.

Voltage-gated potassium channel subunit beta-2 (Rattus norvegicus), sequence (P62483 whole entry, looked up): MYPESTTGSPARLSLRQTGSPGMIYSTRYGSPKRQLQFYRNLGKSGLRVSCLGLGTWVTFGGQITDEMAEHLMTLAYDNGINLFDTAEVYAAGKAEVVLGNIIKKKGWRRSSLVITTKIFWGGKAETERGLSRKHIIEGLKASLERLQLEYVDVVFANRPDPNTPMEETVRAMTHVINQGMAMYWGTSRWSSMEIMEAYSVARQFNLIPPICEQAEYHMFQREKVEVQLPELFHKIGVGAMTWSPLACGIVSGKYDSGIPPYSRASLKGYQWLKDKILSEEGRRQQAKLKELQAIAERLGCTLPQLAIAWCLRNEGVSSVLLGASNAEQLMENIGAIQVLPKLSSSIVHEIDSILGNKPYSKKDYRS

Regarding `Cn1c(Cc2ccccc2)nnc1SCC(=O)N1CCOCC1`, the cell count in test [1] was 492. Also, the inhibition in test [1] was -0.8% (inactive); in test [3], -74.1% (inactive); in test [7], 10.3% (inactive); in test [8], 13.5% (inactive). Also, the inhibition of aggregation in test [2] was -33% (inactive). Also, the nuclei count in test [2] was 103%; in test [3] it was 123%. Also, the fluorescence slope in test [4] is -0.276 (inactive). Moreover, in test [5], the NADPH fluorescence slope is -4.7e-05 (inactive). Also, the slope in test [6] was 0.00541 (inactive).
As to `CN(C)S(=O)(=O)c1ccc2c(c1)c(=O)c(C(=O)NCCCN1CCCCCC1)cn2C`, the cell count in test [1] came out at 707. For the same compound, the inhibition in test [1] was -2.8% (inactive); in test [3], -51.2% (inactive); in test [7], 0.741% (inactive); in test [8] it was 31.9% (inactive). The inhibition of aggregation in test [2] is 4.4% (inactive). In addition, the nuclei count in test [2] was determined as 101%; in test [3], 106%. For the same compound, the fluorescence slope in test [4] was -0.601 (inactive). For the same compound, the NADPH fluorescence slope in test [5] was -3.3e-05 (inactive). Also, the slope in test [6] is 0.00602 (inactive).
On to `CNC(=O)c1ccsc1NC(=O)c1ccccc1`, for which the cell count in test [1] stood at 512. Further, the inhibition is 4.7% (inactive) in test [1], 7.3% (inactive) in test [3], -11.3% (inactive) in test [7] and -28.3% (inactive) in test [8]. Besides, the inhibition of aggregation in test [2] is 12.3% (inactive). The values for the nuclei count in test [2] and in test [3] were 91.6% and 88.8%, respectively. In test [4], the fluorescence slope was -0.413 (inactive). For the same compound, the NADPH fluorescence slope in test [5] is -1.9e-05 (inactive). Moreover, the slope in test [6] was 0.00587 (inactive).
With `O=C(Nc1nnc(CCN2CCCCC2)s1)C1CCCCC1`, the cell count in test [1] is 455. For the same compound, the inhibition in test [1] was -11.2% (inactive); in test [3] it was -31.8% (inactive); in test [7] it was 15.1% (inactive); in test [8] it was 16.5% (inactive). For the same compound, in test [2], the inhibition of aggregation was 7% (inactive). In addition, the values for the nuclei count in test [2] and in test [3] were 113% and 102%, respectively. Besides, the fluorescence slope in test [4] is -0.411 (inactive). Also, the NADPH fluorescence slope in test [5] is -6e-05 (inactive). Moreover, in test [6], the slope was 0.00451 (inactive).
With `CC(Sc1nc(-c2ccccc2)cc(C(F)(F)F)n1)C(=O)N1CCCC1` (stereo not drawn), in test [1], the cell count was 698. Besides, the inhibition in test [1] was -1.1% (inactive); in test [3], -83% (inactive); in test [7], 5.88% (inactive); in test [8], 16.9% (inactive). Further, the inhibition of aggregation in test [2] is -38.4% (inactive). Besides, the nuclei count amounted to 118% in test [2] and 133% in test [3]. For the same compound, the fluorescence slope in test [4] was -0.506 (inactive). Moreover, in test [5], the NADPH fluorescence slope is 3.3e-05 (inactive). Also, the slope in test [6] was 0.00611 (inactive).
As to `CC1(C)CC(=O)C2=C(C1)NC(=O)CC2c1ccc(N(CCC#N)CCC#N)cc1` (stereo not drawn), the cell count in test [1] turned out to be 432. The inhibition in test [1] was 5.9% (inactive); in test [3], 21.1% (inactive); in test [7] it was 1.16% (inactive); in test [8] it was 17.9% (inactive). Besides, in test [2], the inhibition of aggregation was -2.1% (inactive). In addition, the nuclei count amounted to 109% in test [2] and 116% in test [3]. Further, in test [4], the fluorescence slope is -0.376 (inactive). Moreover, the NADPH fluorescence slope in test [5] is 6.8e-05 (inactive). In addition, the slope in test [6] is 0.00771 (inactive).
`CCCC(NC(=O)CNC(=O)C(C)(C)C)C(=O)O` (stereo not drawn) (HELM PEPTIDE1{[CC(C)(C)C(=O)[*:2]].G.[CCCC(N[*:1])C(=O)O]}$$$$V2.0): the cell count in test [1] was 678. Further, the inhibition in test [1] is 0.5% (inactive); in test [3], 63.7% (inactive); in test [7], 14.8% (inactive); in test [8], 11.8% (inactive). Besides, the inhibition of aggregation in test [2] was 12.5% (inactive). Also, the nuclei count in test [2] worked out at 104%; in test [3], 97.4%. Moreover, in test [4], the fluorescence slope is -0.499 (inactive). Moreover, in test [5], the NADPH fluorescence slope was -1.3e-05 (inactive). Moreover, the slope in test [6] is 0.00543 (inactive).
Take `CCCn1c(OC)nc2c1c(=O)n(C)c(=O)n2C`: in test [1], the cell count is 660. Further, the inhibition in test [1] is -3.7% (inactive); in test [3], -34.6% (inactive); in test [7], 15.2% (inactive); in test [8], 33.4% (inactive). In addition, in test [2], the inhibition of aggregation was 2.9% (inactive). Also, the nuclei count in test [2] worked out at 104%; in test [3] it was 124%. In addition, the fluorescence slope in test [4] was -0.426 (inactive). In addition, the NADPH fluorescence slope in test [5] is -5.4e-05 (inactive). Moreover, the slope in test [6] is 0.00615 (inactive).
Turning to `CCOC(=O)C1CCCN(C(=O)c2sc3nc(-c4ccccc4)cn3c2C)C1` (stereo not drawn), the cell count in test [1] is 631. Besides, the inhibition in test [1] is 13.2% (inactive); in test [3], 67.6% (active); in test [7], -20.7% (inactive); in test [8], -120% (inactive). Moreover, the inhibition of aggregation in test [2] is 5.7% (inactive). In addition, the nuclei count in test [2] amounted to 103%; in test [3] it was 76.5%. Moreover, in test [4], the fluorescence slope was -0.544 (inactive). Also, the NADPH fluorescence slope in test [5] is 1.7e-05 (inactive). In addition, the slope in test [6] is 0.00524 (inactive).
Turning to `COc1ccc(-c2nc(C#N)c(N3CCOCC3)o2)cc1OC`, in test [1], the cell count is 257. Besides, the inhibition is -4.8% (inactive) in test [1], -16.3% (inactive) in test [3], 9.75% (inactive) in test [7] and -1.53% (inactive) in test [8]. In addition, the inhibition of aggregation in test [2] is 30.6% (active). Further, the nuclei count in test [2] came out at 92.9%; in test [3] it was 98.5%. Also, in test [4], the fluorescence slope is -0.341 (inactive). Also, in test [5], the NADPH fluorescence slope is -1.9e-05 (inactive). Also, in test [6], the slope is 0.00341 (inactive).
For the compound `O=C(NCCOC(=O)C1COc2ccccc2O1)C1COc2ccccc2O1` (stereo not drawn), the cell count in test [1] came out at 357. Moreover, the inhibition was -2.1% (inactive) in test [1], -99.1% (inactive) in test [3], -2.25% (inactive) in test [7] and 19.3% (inactive) in test [8]. The inhibition of aggregation in test [2] was -2% (inactive). For the same compound, the nuclei count in test [2] is 106%; in test [3], 128%. Further, the fluorescence slope in test [4] is -0.48 (inactive). Further, the NADPH fluorescence slope in test [5] is -3.8e-05 (inactive). Also, the slope in test [6] was 0.00608 (inactive).
As to `OC(CCN1CCOCC1)(c1ccc(Cl)cc1)C1CCCCC1` (stereo not drawn), in test [1], the cell count worked out at 663. The inhibition in test [1] was -1% (inactive); in test [3] it was 37.9% (inactive); in test [7], -9.83% (inactive); in test [8], -48.9% (inactive). Also, the inhibition of aggregation in test [2] is -1.2% (inactive). Besides, the nuclei count worked out at 48.5% in test [2] and 120% in test [3]. Further, the fluorescence slope in test [4] was -0.588 (inactive). Further, in test [5], the NADPH fluorescence slope is -2.6e-05 (inactive). Besides, the slope in test [6] is 0.00224 (inactive).
Turning to `CC1(C)Cc2cccc(OCC(O)CN3CCN(c4ccccn4)CC3)c2O1` (stereo not drawn), in test [1], the cell count was 518. Besides, the inhibition was -7.3% (inactive) in test [1], -90.2% (inactive) in test [3], -6.85% (inactive) in test [7] and -0.552% (inactive) in test [8]. The inhibition of aggregation in test [2] is 3.5% (inactive). Also, the nuclei count worked out at 92.3% in test [2] and 111% in test [3]. Moreover, in test [4], the fluorescence slope was -0.624 (inactive). Further, the NADPH fluorescence slope in test [5] was -2e-05 (inactive). The slope in test [6] is 0.00547 (inactive).
